Measurements as given in publication PMC5540273 (PLoS ONE, 2017).

Tests used:
Conditions in all cases: concentration: 1 μM, replicates: in singlicate; n = 1
[1] = system: PRKD3
[2] = system: PRKG1
[3] = system: PRKG2
[4] = system: T1, PRKR
T1 construct: gene EIF2AK2

[5] = system: PRKX
[6] = system: PRP4
[7] = system: T2, PYK2
T2 construct: gene PTK2B

[8] = system: QSK
[9] = system: RAF1
[10] = system: RET
[11] = system: RIOK1
[12] = system: RIOK2
[13] = system: RIOK3
[14] = system: RIPK1
[15] = system: RIPK2
[16] = system: RIPK4
[17] = system: RIPK5
[18] = system: ROCK1
[19] = system: ROCK2
[20] = system: ROS1
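Note: KINOMEscan kinase panel screen.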

Row | Structure (SMILES) | %Inh [1] | %Inh [2] | %Inh [3] | %Inh [4] | %Inh [5] | %Inh [6] | %Inh [7] | %Inh [8] | %Inh [9] | %Inh [10] | %Inh [11] | %Inh [12] | %Inh [13] | %Inh [14] | %Inh [15] | %Inh [16] | %Inh [17] | %Inh [18] | %Inh [19] | %Inh [20]
1 | COc1ccc(CNC(=O)NC2CCN(c3ccnc(Nc4ccc(F)cc4)n3)CC2)cc1 [GSK1379788] | 0% | 0% | 0% | 0% | 5% | 46% | 0% | 0% | 7% | 0% | 28% | 0% | 0% | 0% | 0% | 12% | 0% | 12% | 31% | 26%
2 | COc1ccc(-c2coc3ccc(-c4nnc(SCc5ccc(OC)c(C(F)(F)F)c5)o4)cc23)cc1 | 0% | 6% | 14% | 0% | 0% | 15% | 0% | 0% | 12% | 0% | 0% | 20% | 9% | 9% | 17% | 12% | 20% | 0% | 23% | 0%
3 | Cc1cccc(NC(=O)Nc2ccc(Oc3ncnc4ccn(C)c34)cc2)c1 | 0% | 100% | 0% | 0% | 0% | 0% | 0% | 0% | 0% | 94% | 0% | 0% | 24% | 0% | 11% | 0% | 5% | 0% | 0% | 0%
4 | CC(=O)N1CCN(c2ccc(Nc3nccc(-c4sc(C(C)C)nc4-c4cccc(NS(=O)(=O)c5cccc(Cl)c5)c4)n3)cn2)CC1 [GSK1660437] | 100% | 25% | 0% | 0% | 5% | 2% | 0% | 10% | 86% | 54% | 19% | 10% | 4% | 0% | 93.2% | 0% | 37% | 0% | 18% | 21%
5 | FC(F)(F)c1ccc(/C=C/c2cncnc2Nc2ccc3[nH]c(Cc4ccccc4)nc3c2)cc1 [GW709199] | 0% | 0% | 6% | 2% | 0% | 0% | 30% | 0% | 46% | 8% | 33% | 0% | 2% | 11% | 11% | 0% | 0% | 0% | 0% | 0%
6 | O=C(NC1CCN(c2ccnc(Nc3ccc(F)cc3)n2)C1)c1cc2ccccc2s1 (centres unmarked) [GSK1379716] | 9% | 7% | 0% | 0% | 4% | 45% | 15% | 10% | 17% | 10% | 27% | 0% | 33% | 0% | 9% | 3% | 13% | 39% | 29% | 36%
7 | Cc1ccc(F)c(C(=O)Nc2cccc(-c3nn4ccccc4c3-c3ccnc(Nc4cccc(F)c4)n3)c2)c1F [GSK361061] | 32% | 18% | 0% | 0% | 12% | 15% | 0% | 17% | 87% | 96.3% | 23% | 26% | 5% | 2% | 61% | 4% | 0% | 0% | 3% | 21%
8 | CNC(=O)c1ccccc1Nc1nc(Nc2ccc(N3CCOCC3)cc2)ncc1Cl.Cl [GSK1576028] | 81% | 74% | 88% | 72% | 17% | 77% | 99.7% | 18% | 0% | 100% | 100% | 90.7% | 100% | 36% | 35% | 79% | 80% | 53% | 37% | 90.9%
9 | Nc1n[nH]c2cnc(-c3ccccc3)cc12 [SB-642124] | 0% | 0% | 0% | 0% | 19% | 18% | 5% | 0% | 11% | 0% | 31% | 20% | 100% | 30% | 29% | 25% | 0% | 40% | 18% | 0%
10 | Cc1cccc(Nc2nc(N[C@H]3CCNC3)ncc2C(N)=O)c1.Cl [GSK2197149] | 75% | 0% | 0% | 22% | 38% | 23% | 49% | 14% | 0% | 30% | 99.8% | 28% | 89% | 0% | 0% | 90.7% | 1% | 67% | 45% | 32%
11 | CN(c1ccc(NC(=O)Nc2cc(C(F)(F)F)ccc2F)cc1)c1ccnc(Nc2ccc(S(N)(=O)=O)cc2)n1 [GW809893] | 0% | 16% | 17% | 3% | 0% | 14% | 94.8% | 25% | 88% | 100% | 24% | 2% | 40% | 99.1% | 73% | 26% | 47% | 0% | 24% | 95.9%
12 | O=C(Nc1cccc(-c2nn3ncccc3c2-c2ccnc(Nc3ccccc3)n2)c1)c1c(F)cccc1F [GSK198271] | 47% | 0% | 0% | 0% | 11% | 6% | 27% | 10% | 94.1% | 99.7% | 4% | 17% | 16% | 0% | 94.8% | 10% | 6% | 34% | 0% | 28%
13 | Cl.Cl.NCC(NC(=O)c1cc(-c2ccccc2)c(-c2ccnc3[nH]ccc23)s1)c1ccccc1 (centres unmarked) [GSK1321561] | 38% | 70% | 18% | 3% | 76% | 5% | 0% | 14% | 18% | 35% | 69% | 45% | 88% | 24% | 24% | 0% | 0% | 99.8% | 98.9% | 19%
14 | COc1cc(Nc2nccc(-c3c(-c4cccc(NC(=O)c5c(F)cccc5F)c4)nn4ccccc34)n2)cc(OC)c1OC [GSK323521] | 42% | 31% | 0% | 15% | 22% | 1% | 2% | 3% | 16% | 29% | 34% | 14% | 0% | 93.9% | 79% | 0% | 67% | 0% | 6% | 0%
15 | Cl.Cl.NCC(C(=O)Nc1cc(Br)c(-c2ccnc3[nH]ccc23)s1)c1ccccc1 (centres unmarked) [GSK1269851] | 41% | 94.6% | 86% | 0% | 88% | 83% | 2% | 15% | 0% | 32% | 95.7% | 19% | 67% | 0% | 0% | 27% | 0% | 99.1% | 91.8% | 12%
16 | c1ccc(-c2cnc3nccnn23)cc1 [AH20685] | 0% | 14% | 0% | 0% | 6% | 6% | 0% | 0% | 7% | 0% | 0% | 0% | 0% | 0% | 0% | 0% | 0% | 0% | 0% | 0%
17 | Cc1ccc(C(=O)Nc2ccc(Nc3ccnc4cc(-c5nccs5)ccc34)cc2O)cc1.Cl [GW494702] | 0% | 0% | 0% | 0% | 11% | 46% | 0% | 0% | 19% | 59% | 27% | 7% | 0% | 0% | 49% | 13% | 0% | 18% | 12% | 0%
18 | COc1ccc(Nc2nccc(N3CCC(NC(=O)Nc4cccc(OC)c4)C3)n2)cc1 (centres unmarked) [GSK1379742] | 0% | 0% | 0% | 0% | 15% | 12% | 5% | 6% | 3% | 7% | 34% | 4% | 25% | 0% | 0% | 0% | 0% | 0% | 2% | 13%
19 | CN1CCN(CCCNc2nccc(-c3c(-c4ccc(F)cc4)nn4cc(C(F)(F)F)ccc34)n2)CC1 [GW621581] | 62% | 10% | 0% | 0% | 13% | 25% | 0% | 0% | 8% | 0% | 28% | 4% | 0% | 0% | 52% | 0% | 0% | 0% | 26% | 0%
